From PubChem BioAssay
Activity calls are given as the source filed them. The rule behind the calls is not given here.

system: Aerobactin synthetase IucA (Klebsiella pneumoniae hvKP1); test: Biochemical IucA enzyme inhibition primary screen of the Spectrum library (AID 1346200); details: malachite green pyrophosphate, A620, at 8 µM, active compounds read low;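 note: 100% = wells without compound and 0% = wells lacking enzyme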

SMILES	activity remaining
CC(=O)O[C@H]1C[C@@H](OC(C)=O)C(C)(C)C2C[C@@H](O)[C@]3(C)C(CC[C@@]4(C)[C@H](c5ccoc5)OC(=O)[C@H]5O[C@]543)[C@]21C (stereo partly specified)	94.5% (inactive)
CC1=C2[C@H]([C@@H](C)CC[C@@H]2/C=C(\C)C(=O)O)[C@@H](O)C1	116% (inactive)
Cc1cc(=O)c2c(O)c(C)c(O)cc2o1	108% (inactive)
CC(C)(Oc1ccc(CCNC(=O)c2ccc(Cl)cc2)cc1)C(=O)O	96.6% (inactive)
Cc1cc(/C=C/c2ccc3cc(N(C)C)ccc3[n+]2C)c(C)n1-c1ccccc1	72.1% (inactive)
Cc1cc(C(C)(C)C)c(O)c(C(C)(C)C)c1	110% (inactive)
